# From paper PMC7862700, “An all-to-all approach to the identification of sequence-specific readers for epigenetic DNA modifications on cytosine”
# Legend:
# Assay in all cases: DAPPL (digital affinity profiling via proximity ligation, sequencing); 10 mM Tris-HCl pH 7.5, 50 mM NaCl, 1 mM DTT, 4% glycerol, room temperature, 30 min; GST-TFs on glutathione beads, 16-mer random dsDNA library, 0.1% formaldehyde crosslink after washing; high values mean tight binding
# [1] = target: T1, FLI1 (Homo sapiens, UniProt Q01543 1-452); details: protein: recombinant; tags: N-terminal GST; dsDNA, one strand shown
# T1 sequence: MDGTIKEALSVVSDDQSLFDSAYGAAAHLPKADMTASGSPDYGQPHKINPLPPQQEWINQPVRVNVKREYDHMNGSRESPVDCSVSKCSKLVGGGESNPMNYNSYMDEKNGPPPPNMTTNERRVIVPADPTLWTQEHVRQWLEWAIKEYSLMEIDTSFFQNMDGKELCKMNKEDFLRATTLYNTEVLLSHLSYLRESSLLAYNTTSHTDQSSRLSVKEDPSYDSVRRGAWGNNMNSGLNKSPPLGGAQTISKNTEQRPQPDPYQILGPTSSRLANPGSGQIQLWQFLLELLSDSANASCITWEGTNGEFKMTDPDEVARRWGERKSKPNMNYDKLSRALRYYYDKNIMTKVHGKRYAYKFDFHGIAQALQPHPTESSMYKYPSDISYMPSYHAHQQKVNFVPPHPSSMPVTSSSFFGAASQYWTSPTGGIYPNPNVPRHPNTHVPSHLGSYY
# In short: (§1)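 Sequencing on an Illumina NextSeq500 followed washing, crosslinking with 0.1% formaldehyde, proximity ligation (BsaI/T4 ligase, 1 h, 37 °C) and PCR amplification of pools that had been incubated for 30 min at room temperature with 200 nmole of a random double-stranded 16-mer DNA library in Tris/NaCl/DTT/glycerol buffer. Each pool held DNA-barcoded human transcription factors, expressed in yeast as GST fusions and captured on glutathione beads, plus a tag-only sample. Binding signal is a hexamer's read frequency for a factor divided by its frequency in the tag-only sample.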
# [2] = target: T2, ELK1 (Homo sapiens, UniProt P19419 1-428); details: protein: recombinant; tags: N-terminal GST; dsDNA, one strand shown
# T2 sequence: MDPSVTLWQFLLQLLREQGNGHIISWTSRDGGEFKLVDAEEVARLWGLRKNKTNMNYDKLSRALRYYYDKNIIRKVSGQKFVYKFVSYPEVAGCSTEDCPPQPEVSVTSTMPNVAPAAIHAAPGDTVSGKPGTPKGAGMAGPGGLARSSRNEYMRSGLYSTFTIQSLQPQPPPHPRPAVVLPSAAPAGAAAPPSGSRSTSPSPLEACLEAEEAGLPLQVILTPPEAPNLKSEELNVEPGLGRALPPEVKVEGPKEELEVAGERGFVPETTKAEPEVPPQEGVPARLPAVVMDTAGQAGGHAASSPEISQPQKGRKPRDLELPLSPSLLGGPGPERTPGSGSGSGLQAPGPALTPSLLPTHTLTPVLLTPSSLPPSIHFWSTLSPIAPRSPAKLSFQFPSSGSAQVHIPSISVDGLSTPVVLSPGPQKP
# In short: as §1
# [3] = target: T3, GABPA (Homo sapiens, UniProt Q06546 1-454); details: protein: recombinant; tags: N-terminal GST; dsDNA, one strand shown
# T3 sequence: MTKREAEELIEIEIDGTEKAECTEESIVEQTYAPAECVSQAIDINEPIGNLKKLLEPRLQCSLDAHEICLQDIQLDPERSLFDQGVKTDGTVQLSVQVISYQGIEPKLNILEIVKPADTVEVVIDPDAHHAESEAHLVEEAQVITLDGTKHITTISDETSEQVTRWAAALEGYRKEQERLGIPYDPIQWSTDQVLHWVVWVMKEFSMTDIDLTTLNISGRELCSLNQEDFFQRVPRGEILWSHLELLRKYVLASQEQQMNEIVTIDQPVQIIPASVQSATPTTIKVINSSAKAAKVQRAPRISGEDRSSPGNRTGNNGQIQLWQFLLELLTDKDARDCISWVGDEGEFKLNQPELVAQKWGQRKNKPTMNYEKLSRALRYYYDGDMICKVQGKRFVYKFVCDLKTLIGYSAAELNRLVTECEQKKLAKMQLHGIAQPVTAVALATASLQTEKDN
# In short: as §1
# [4] = target: T4, ERG (Homo sapiens, UniProt P11308 1-479); details: protein: recombinant; tags: N-terminal GST; dsDNA, one strand shown
# T4 sequence: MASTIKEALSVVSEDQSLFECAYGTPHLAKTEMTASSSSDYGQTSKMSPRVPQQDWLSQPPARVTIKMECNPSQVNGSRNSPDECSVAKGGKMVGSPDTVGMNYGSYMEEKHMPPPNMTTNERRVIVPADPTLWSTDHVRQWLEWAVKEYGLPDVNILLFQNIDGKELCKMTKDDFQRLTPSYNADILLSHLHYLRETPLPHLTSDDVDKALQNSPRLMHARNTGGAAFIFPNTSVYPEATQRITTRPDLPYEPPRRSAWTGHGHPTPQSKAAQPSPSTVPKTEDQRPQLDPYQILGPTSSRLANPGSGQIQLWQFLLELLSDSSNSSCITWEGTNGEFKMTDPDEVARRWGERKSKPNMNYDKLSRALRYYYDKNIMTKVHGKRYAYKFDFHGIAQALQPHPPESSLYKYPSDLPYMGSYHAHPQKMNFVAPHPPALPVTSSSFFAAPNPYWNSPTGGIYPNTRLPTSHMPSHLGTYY
# In short: as §1
# [5] = target: ELF1 (Homo sapiens, UniProt P32519 1-619); details: protein: recombinant; tags: N-terminal GST; dsDNA, one strand shown
# In short: as §1
# [6] = target: T5, EHF (Homo sapiens, UniProt Q9NZC4 1-300); details: protein: recombinant; tags: N-terminal GST; dsDNA, one strand shown
# T5 sequence: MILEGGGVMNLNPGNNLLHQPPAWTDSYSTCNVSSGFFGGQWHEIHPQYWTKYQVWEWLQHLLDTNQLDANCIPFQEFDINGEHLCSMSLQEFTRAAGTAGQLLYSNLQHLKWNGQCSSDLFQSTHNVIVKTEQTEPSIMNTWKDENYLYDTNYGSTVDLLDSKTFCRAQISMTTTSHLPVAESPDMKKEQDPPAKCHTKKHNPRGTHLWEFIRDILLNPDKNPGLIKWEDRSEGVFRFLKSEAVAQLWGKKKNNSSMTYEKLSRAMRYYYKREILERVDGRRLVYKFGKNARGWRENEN
# In short: as §1
# [7] = target: SPI1 (Homo sapiens, UniProt P17947 1-270); details: protein: recombinant; tags: N-terminal GST; dsDNA, one strand shown
# In short: as §1
# [8] = target: SPIB (Homo sapiens, UniProt Q01892 1-262); details: protein: recombinant; tags: N-terminal GST; dsDNA, one strand shown
# In short: as §1
# [9] = target: T6, ELK3 (Homo sapiens, UniProt P41970 1-407); details: protein: recombinant; tags: N-terminal GST; dsDNA, one strand shown
# T6 sequence: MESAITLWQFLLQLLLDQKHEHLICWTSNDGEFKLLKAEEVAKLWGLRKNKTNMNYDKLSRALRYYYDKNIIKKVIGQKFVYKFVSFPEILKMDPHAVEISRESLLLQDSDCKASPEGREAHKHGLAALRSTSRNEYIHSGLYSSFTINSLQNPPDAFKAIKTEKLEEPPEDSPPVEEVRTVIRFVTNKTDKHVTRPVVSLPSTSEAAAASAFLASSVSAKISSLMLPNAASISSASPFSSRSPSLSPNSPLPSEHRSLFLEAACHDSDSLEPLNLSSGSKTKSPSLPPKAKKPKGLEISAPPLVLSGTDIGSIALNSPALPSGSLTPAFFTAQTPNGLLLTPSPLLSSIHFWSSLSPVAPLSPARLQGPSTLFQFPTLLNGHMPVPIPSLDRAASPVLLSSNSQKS
# In short: as §1
# [10] = target: T7, FEV (Homo sapiens, UniProt Q99581 1-238); details: protein: recombinant; tags: N-terminal GST; dsDNA, one strand shown
# T7 sequence: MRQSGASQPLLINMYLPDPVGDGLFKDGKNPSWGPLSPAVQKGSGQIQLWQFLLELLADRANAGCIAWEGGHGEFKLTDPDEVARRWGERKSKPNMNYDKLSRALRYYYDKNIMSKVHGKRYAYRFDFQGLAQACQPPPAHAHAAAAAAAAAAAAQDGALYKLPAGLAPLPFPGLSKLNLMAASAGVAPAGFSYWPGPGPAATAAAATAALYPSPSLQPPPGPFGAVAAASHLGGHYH
# In short: as §1
# [11] = target: ETV5 (Homo sapiens, UniProt P41161 1-510); details: protein: recombinant; tags: N-terminal GST; dsDNA, one strand shown
# In short: as §1
# [12] = target: HSF1 (Homo sapiens, UniProt Q00613 1-529); details: protein: recombinant; tags: N-terminal GST; chain copies: 3; dsDNA, one strand shown
# In short: as §1
# [13] = target: T8, SPIC (Homo sapiens, UniProt Q8N5J4 1-248); details: protein: recombinant; tags: N-terminal GST; dsDNA, one strand shown
# T8 sequence: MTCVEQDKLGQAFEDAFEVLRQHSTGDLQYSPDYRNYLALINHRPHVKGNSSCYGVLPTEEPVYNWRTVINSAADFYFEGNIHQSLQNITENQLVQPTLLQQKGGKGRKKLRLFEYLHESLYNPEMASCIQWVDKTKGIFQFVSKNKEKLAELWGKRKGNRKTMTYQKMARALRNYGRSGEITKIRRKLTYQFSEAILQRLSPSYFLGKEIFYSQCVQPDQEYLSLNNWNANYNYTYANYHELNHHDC
# In short: as §1
# [14] = target: ELF4 (Homo sapiens, UniProt Q99607 1-663); details: protein: recombinant; tags: N-terminal GST; dsDNA, one strand shown
# In short: as §1
# [15] = target: T9, ELK4 (Homo sapiens, UniProt P28324-2 1-405); details: protein: recombinant; tags: N-terminal GST; dsDNA, one strand shown
# T9 sequence: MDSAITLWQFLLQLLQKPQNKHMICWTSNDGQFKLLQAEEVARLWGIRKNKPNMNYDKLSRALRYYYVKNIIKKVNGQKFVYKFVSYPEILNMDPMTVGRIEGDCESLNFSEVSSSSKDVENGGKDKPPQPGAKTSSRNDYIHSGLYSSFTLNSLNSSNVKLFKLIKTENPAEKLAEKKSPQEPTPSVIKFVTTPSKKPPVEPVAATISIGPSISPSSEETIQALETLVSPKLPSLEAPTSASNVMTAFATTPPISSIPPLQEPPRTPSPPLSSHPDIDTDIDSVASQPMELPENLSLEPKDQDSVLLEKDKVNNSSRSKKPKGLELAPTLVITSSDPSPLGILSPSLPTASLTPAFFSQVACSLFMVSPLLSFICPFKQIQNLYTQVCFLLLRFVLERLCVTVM
# In short: as §1
# [16] = target: T10, ETV2 (Homo sapiens, UniProt O00321 1-342); details: protein: recombinant; tags: N-terminal GST; dsDNA, one strand shown
# T10 sequence: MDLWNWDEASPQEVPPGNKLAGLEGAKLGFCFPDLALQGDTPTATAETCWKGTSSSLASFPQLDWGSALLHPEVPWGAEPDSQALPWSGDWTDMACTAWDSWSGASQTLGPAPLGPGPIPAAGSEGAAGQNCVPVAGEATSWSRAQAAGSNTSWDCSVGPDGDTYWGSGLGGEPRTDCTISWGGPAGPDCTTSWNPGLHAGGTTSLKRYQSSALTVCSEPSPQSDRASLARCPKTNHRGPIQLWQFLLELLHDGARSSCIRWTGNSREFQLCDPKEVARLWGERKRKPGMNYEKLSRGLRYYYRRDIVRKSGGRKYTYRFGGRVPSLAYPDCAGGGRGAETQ
# In short: as §1
# [17] = target: T11, ELF3 (Homo sapiens, UniProt P78545 1-371); details: protein: recombinant; tags: N-terminal GST; dsDNA, one strand shown
# T11 sequence: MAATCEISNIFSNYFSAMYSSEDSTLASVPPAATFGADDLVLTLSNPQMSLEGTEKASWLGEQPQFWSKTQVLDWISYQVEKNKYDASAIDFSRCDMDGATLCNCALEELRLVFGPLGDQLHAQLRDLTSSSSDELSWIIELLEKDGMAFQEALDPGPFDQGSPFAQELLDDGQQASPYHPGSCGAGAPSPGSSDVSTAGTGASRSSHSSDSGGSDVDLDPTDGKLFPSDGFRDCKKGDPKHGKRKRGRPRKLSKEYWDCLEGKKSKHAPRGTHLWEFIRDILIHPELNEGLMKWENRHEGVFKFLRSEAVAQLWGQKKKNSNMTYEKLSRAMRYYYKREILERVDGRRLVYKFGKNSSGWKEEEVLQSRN
# In short: as §1
# [18] = target: CRX (Homo sapiens, UniProt O43186 1-299); details: protein: recombinant; tags: N-terminal GST; dsDNA, one strand shown
# In short: as §1
# [19] = target: ETV1 (Homo sapiens, UniProt P50549 1-477); details: protein: recombinant; tags: N-terminal GST; dsDNA, one strand shown
# In short: as §1
# ELF1, sequence (P32519 whole entry): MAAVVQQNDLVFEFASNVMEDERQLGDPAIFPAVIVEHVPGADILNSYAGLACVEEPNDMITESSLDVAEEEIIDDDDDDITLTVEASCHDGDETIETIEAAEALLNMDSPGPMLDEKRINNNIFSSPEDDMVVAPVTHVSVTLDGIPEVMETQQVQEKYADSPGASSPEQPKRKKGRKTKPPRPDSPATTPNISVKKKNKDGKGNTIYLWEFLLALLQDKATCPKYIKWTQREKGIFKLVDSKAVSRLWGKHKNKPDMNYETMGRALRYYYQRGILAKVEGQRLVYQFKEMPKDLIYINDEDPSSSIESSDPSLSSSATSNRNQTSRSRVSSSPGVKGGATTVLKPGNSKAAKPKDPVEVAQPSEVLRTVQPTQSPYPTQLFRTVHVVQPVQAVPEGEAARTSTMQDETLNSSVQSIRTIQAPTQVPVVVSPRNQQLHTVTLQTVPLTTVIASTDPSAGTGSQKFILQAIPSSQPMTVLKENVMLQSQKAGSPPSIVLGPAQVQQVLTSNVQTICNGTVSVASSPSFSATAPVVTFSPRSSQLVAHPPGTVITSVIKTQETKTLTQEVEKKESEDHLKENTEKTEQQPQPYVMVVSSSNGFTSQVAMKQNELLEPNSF
# HSF1, sequence (Q00613 whole entry): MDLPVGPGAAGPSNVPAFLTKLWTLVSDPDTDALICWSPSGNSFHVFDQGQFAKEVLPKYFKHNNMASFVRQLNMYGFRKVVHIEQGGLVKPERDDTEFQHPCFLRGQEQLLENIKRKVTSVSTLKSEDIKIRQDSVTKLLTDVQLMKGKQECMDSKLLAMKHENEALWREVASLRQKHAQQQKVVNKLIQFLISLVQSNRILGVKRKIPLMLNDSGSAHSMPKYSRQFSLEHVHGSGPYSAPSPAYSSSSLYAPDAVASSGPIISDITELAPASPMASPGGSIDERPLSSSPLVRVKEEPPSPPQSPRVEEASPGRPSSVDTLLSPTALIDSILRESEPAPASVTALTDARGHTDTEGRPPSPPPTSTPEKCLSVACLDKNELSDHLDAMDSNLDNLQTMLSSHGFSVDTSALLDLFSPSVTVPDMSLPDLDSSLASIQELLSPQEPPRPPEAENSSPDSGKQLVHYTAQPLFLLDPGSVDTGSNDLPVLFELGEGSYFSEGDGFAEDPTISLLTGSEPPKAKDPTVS
# ELF4, sequence (Q99607 whole entry): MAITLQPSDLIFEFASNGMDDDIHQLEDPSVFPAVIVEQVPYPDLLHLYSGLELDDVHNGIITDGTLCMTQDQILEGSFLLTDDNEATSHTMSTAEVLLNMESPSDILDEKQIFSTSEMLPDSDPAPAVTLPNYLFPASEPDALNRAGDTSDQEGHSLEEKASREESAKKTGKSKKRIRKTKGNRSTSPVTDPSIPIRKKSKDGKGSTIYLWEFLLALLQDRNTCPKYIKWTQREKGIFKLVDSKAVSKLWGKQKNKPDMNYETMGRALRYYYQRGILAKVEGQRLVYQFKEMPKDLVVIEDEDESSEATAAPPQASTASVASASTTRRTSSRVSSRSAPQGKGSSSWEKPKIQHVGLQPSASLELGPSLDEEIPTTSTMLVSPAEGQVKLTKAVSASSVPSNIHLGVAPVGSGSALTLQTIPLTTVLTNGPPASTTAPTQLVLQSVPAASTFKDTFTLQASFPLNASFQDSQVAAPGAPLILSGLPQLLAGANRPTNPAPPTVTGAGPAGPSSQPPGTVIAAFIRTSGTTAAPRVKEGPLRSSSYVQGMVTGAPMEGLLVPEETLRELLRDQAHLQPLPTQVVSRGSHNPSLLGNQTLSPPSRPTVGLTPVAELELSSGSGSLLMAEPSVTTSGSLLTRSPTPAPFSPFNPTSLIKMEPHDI
# CRX, sequence (O43186 whole entry): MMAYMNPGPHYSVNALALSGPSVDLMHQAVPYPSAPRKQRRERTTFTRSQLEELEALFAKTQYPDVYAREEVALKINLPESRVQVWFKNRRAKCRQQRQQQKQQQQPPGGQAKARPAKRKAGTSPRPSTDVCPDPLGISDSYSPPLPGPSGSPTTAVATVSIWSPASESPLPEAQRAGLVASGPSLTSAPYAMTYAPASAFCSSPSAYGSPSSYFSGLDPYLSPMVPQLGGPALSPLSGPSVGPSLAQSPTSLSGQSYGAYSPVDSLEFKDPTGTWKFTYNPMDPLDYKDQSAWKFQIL
# ETV1, sequence (P50549 whole entry): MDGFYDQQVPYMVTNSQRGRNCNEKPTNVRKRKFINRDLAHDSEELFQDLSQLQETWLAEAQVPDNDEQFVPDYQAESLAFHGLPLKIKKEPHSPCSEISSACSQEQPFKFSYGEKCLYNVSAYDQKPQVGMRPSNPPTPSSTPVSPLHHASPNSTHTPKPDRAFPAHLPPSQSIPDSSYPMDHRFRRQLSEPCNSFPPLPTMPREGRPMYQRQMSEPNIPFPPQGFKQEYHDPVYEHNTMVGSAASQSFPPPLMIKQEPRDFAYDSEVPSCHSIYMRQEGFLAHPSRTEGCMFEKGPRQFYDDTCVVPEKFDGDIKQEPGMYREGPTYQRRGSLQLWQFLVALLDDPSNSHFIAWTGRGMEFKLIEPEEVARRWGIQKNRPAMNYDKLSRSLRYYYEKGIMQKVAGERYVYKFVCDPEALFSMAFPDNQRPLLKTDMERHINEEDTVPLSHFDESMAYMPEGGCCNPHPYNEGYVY
# SPIB, sequence (Q01892 whole entry): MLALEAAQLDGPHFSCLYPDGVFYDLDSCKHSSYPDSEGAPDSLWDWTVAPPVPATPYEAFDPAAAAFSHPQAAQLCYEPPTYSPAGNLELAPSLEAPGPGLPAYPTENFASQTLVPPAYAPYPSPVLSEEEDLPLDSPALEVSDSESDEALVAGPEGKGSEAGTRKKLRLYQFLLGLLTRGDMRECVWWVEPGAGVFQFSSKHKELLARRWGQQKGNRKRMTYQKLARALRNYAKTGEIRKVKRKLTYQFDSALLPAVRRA
# ETV5, sequence (P41161 whole entry): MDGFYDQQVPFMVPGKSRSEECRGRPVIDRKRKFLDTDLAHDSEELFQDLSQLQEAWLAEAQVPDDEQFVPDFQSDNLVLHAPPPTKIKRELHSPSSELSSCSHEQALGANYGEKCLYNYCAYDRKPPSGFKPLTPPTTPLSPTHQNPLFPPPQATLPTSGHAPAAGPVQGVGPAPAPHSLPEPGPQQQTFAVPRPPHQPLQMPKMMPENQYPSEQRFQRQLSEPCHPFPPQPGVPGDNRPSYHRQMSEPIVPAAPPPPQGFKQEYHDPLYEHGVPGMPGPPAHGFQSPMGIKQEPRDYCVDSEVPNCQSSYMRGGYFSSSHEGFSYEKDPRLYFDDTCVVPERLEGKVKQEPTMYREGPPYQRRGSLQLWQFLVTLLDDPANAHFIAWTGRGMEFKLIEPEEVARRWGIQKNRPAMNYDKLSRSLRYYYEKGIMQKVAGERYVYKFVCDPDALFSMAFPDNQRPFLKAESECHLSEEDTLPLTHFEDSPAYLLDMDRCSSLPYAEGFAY
sequence,measurement,setting,value
ACCTGC,binding signal,[1],"1.37 fold enrichment (6-mer frequency, TF over GST control)"
same,binding signal,[2],"1.52 fold enrichment (6-mer frequency, TF over GST control)"
same,binding signal,[3],"1.39 fold enrichment (6-mer frequency, TF over GST control)"
same,binding signal,[4],"1.39 fold enrichment (6-mer frequency, TF over GST control)"
same,binding signal,[5],"1.54 fold enrichment (6-mer frequency, TF over GST control)"
same,binding signal,[6],"1.67 fold enrichment (6-mer frequency, TF over GST control)"
same,binding signal,[7],"1.46 fold enrichment (6-mer frequency, TF over GST control)"
same,binding signal,[8],"1.39 fold enrichment (6-mer frequency, TF over GST control)"
same,binding signal,[9],"1.33 fold enrichment (6-mer frequency, TF over GST control)"
same,binding signal,[10],"1.5 fold enrichment (6-mer frequency, TF over GST control)"
same,binding signal,[11],"1.53 fold enrichment (6-mer frequency, TF over GST control)"
same,binding signal,[12],"1.27 fold enrichment (6-mer frequency, TF over GST control)"
same,binding signal,[13],"1.22 fold enrichment (6-mer frequency, TF over GST control)"
same,binding signal,[14],"1.47 fold enrichment (6-mer frequency, TF over GST control)"
same,binding signal,[15],"1.59 fold enrichment (6-mer frequency, TF over GST control)"
same,binding signal,[16],"1.39 fold enrichment (6-mer frequency, TF over GST control)"
same,binding signal,[17],"1.65 fold enrichment (6-mer frequency, TF over GST control)"
same,binding signal,[18],"1.22 fold enrichment (6-mer frequency, TF over GST control)"
same,binding signal,[19],"1.57 fold enrichment (6-mer frequency, TF over GST control)"
